# From the supplement of paper PMC6555819
# Legend:
# Experiment in all cases: PBM binding z-score (relative to random genomic background probes); higher = stronger binding; sequences stand for … in GC…GCGATTGACAGCGTAGAATGAAGG
# [1] = test system: FXR:RXRa (NR concentration 270 nM, RXRa partner concentration 90 nM)
# Procedure, shortened: (§1)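 Antibodies against each partner of ligand-free nuclear receptor dimers (one per run) detected binding on custom Agilent 4×180K protein-binding microarrays after 1 h incubation. The double-stranded probes had 34-nt variable regions carrying direct-repeat seeds, single-nucleotide variants, half-site ablations and random human genomic background sequences. Binding z-scores, from regression-normalized fluorescence, use the random background probes as reference.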
# [2] = test system: LXRa:RXRa (NR concentration 270 nM, RXRa partner concentration 90 nM)
# Procedure, shortened: as §1
# [3] = test system: LXRa homodimer (NR concentration 270 nM)
# Procedure, shortened: as §1
# [4] = test system: LXRb:RXRa (NR concentration 270 nM, RXRa partner concentration 90 nM)
# Procedure, shortened: as §1
# [5] = test system: LXRb homodimer (NR concentration 270 nM)
# Procedure, shortened: as §1
# [6] = test system: PPARa:RXRa (NR concentration 270 nM, RXRa partner concentration 90 nM)
# Procedure, shortened: as §1
# [7] = test system: PPARg:RXRa (NR concentration 180 nM, RXRa partner concentration 90 nM)
# Procedure, shortened: as §1
# [8] = test system: PPARg:RXRa 270nM:90nM, anti-RXR (NR concentration 270 nM, RXRa partner concentration 90 nM)
# Procedure, shortened: as §1
# [9] = test system: PPARg:RXRa 30nM:10nM, anti-RXR (NR concentration 30 nM, RXRa partner concentration 10 nM)
# Procedure, shortened: as §1
# [10] = test system: PPARg:RXRa 90nM:30nM, anti-RXR (NR concentration 90 nM, RXRa partner concentration 30 nM)
# Procedure, shortened: as §1
Sequence,PBM binding z-score [1],PBM binding z-score [2],PBM binding z-score [3],PBM binding z-score [4],PBM binding z-score [5],PBM binding z-score [6],PBM binding z-score [7],PBM binding z-score [8],PBM binding z-score [9],PBM binding z-score [10]
CCTGGGAGGACAACAGGAGGTCAGAGCTGCCAGA,1.53,2.1,2.07,1.57,-0.371,2.15,0.479,0.597,-0.563,0.161
ACTTACGAGTCAACGAGGTTATAGCACGCGTATA,0.899,1.12,0.413,1.26,0.307,1.73,0.967,0.553,0.564,0.254
TAACCTAGGTCAGATCGGGCCAGTATACGCTATA,2.84,2.52,0.693,1.64,0.561,2.29,1.87,2.06,0.906,1.62
CAAACTAGGTCACCGGAAGCTCAAAGTCCGCATG,4.54,2.93,0.559,2.24,0.297,5.45,9.51,7.22,5.15,7.39
ATCTCTCGGTAAAGATAGTTCAGTGAATGCAAAT,0.327,1.31,0.62,0.406,0.893,0.353,0.0238,0.0221,0.409,0.333
TCGAGTAGGTTAGTCAGGGCATTCAGCCAACATA,0.179,0.175,-0.126,0.121,-0.771,0.625,0.0481,0.99,1.13,0.992
CTCGAAAGGTCGTGCTCAGGTGATTATACCAAAC,4.98,4.19,0.561,3.64,0.429,4.83,2.63,3.52,0.939,2.35
GCTATGAGTTGAAAGGGCAACCGAATGATTCTCG,1.13,1.19,-0.0384,1.24,-0.412,3.11,2.75,3.86,1.58,3.23
TCAGACAGGTGAAGGTTACTCAGGTACGCAGTCG,1.24,3.55,0.607,2.38,0.0683,1.81,1.06,2.39,3.71,2.81
CCTACTGGGCCATCAGGTTATTGATATCAACGTT,0.0751,-0.156,0.178,0.293,-0.502,0.918,1.23,1.98,0.473,1.4
CGAACGAGGGCATGAGTTGATAGCTAATGCCGAT,0.677,0.398,-0.532,0.00979,-0.952,1.51,1.53,1.5,0.214,0.782
CCTTACGGGTCAAGAGGTTATAGCACGACGAGCG,6.14,4.17,0.128,3.63,-0.435,5.58,5.44,5.64,2.4,4.29
TCTGCTAGGTCTACGATGGTCAGCTAATCTGCTA,-0.634,-0.811,-1.12,-0.871,-0.759,-0.453,-0.582,-0.0115,1.48,0.437
TTACCAAGGTTAAGGTCGTTGATCCCTCTGTAGA,4.22,4.15,0.608,2.66,-0.123,3.38,1.85,3.34,1.44,2.99
TTACCACGGTGAAAGGTCGTTGATGCACGCCTTG,1.82,1.94,0.347,1.79,-0.318,4.03,6.35,6.53,5.02,6.87
GCATACAGGTAATACAAGGTGAAAGTCCGATTGT,0.599,2.17,0.595,0.711,-0.363,1.3,0.859,0.843,0.676,0.712
CCTACTGGGCCACGAAAGATCATTGATTCAGTGA,-0.333,-0.132,-0.275,-0.437,-0.666,0.946,1.67,1.31,0.112,0.519
GCTTGTAAATCAAGGTTAAGAAAGACTAAGCTAA,0.61,1.71,0.223,0.926,-0.355,1.56,0.214,0.467,0.122,0.622
CTCGAAATGTCGTGCTCAGGTGAGTATACCAAAC,0.0674,-0.048,-0.175,-0.182,0.0146,-0.0536,-0.165,-0.324,0.0529,-0.0106

Sequence,PBM binding z-score [1],PBM binding z-score [2],PBM binding z-score [3],PBM binding z-score [4],PBM binding z-score [5],PBM binding z-score [6],PBM binding z-score [7],PBM binding z-score [8],PBM binding z-score [9],PBM binding z-score [10]
TCTCGGAGAACACGAAAGGTCAGAGCTCGACATC,2.02,3.08,1.46,3,-0.199,3.32,0.977,2.21,2.43,2.25
CCTTACGGGTCACTGGCAGGTTATAGCATTTGGA,5.13,4.36,0.174,3.52,-0.315,5.15,4.06,4.83,1.9,3.26
TCATATAGGTAAAGGTGAAAGACGAACGATATGA,1.12,1.17,-0.192,1.28,0.0599,3.09,4.19,4.4,4.5,4.66
CCTAATAGTTGACCATAAGGGCAACCGAAGCTCG,0.919,0.486,0.29,0.606,0.214,0.827,0.664,0.43,0.117,0.37
CCTCGGAGGACAACAGAAGGTCAGAGCTGCCAGA,0.854,1.74,0.922,1.14,-0.67,1.78,0.435,0.249,-0.533,-0.218
TCATATAGGTAAAACAGGTGAAAGTCGGCATCTA,1.42,1.1,0.257,1.01,0.235,1.82,1.12,2.64,4.06,3.67
ATCTCTAGGTAATGTTCAGTGAAAGATCGATAGA,0.347,0.554,0.048,0.107,1.09,0.239,0.489,0.323,0.558,0.276
CCTGCTAGGTCATGGTCGGCTAATCTACAGTATG,3.56,2.8,-0.0293,1.91,-0.492,3.56,2.32,2.78,0.716,1.99
ATCGAAAGGTCGTGAGGTGATTATACAGAAAGGC,5.04,4.01,0.374,3.36,0.471,4.92,4.09,4.21,1.66,2.92
CCTACTGGGCCACGAAAGGTCATTGACTCAGTGA,4.14,5.29,4.5,4.65,0.406,5,4.93,4.87,2.71,4.15
ATCTCTGGGTAAAAGTTCAGTGAATCCCGAGGAT,0.844,1.38,1.37,1.04,1.4,4.12,7.38,7.77,6.93,9.04
CCTATTAGTTGACCAAAAGGGCAACCGAAGCTCG,0.908,0.905,0.816,1.02,0.763,1.5,0.545,1.52,0.286,1.18
TGTCGGAGGACACGAAGGTCAGAGCTTTCCAGAG,1.23,1.44,-0.131,0.759,-0.905,1.81,0.574,1.14,-0.39,0.47
ATTATTAGTTGAGACGAGGGCAACCGATAGGTTG,1.13,0.675,1.08,0.406,0.941,0.603,0.713,0.504,0.68,0.781
CAAACTAGGTCACCGGAAGGGCAAAGTCCGCATG,4.22,3.85,0.736,2.88,0.171,5.16,8.84,6.95,4.85,6.67
CCTTACGGGTCACCAGGTTATAGCACGACGAGCG,5.57,4.07,0.342,3.43,0.0793,5.41,6.15,6.21,2.59,4.99
CCAGACTGGTGAAAGGTAACTCAGTCTGGTACGC,-0.45,-0.241,-0.759,-0.0625,-0.842,1.46,2.67,3.83,1.66,3.26
GTACCAAGGTGAACAGGTCGTTGATGAGTAGGCG,0.658,0.647,-0.308,0.422,-0.997,2.34,1.64,1.88,0.3,1.02
AGCTCTAGGTAAAGTTCAGTGAAAGATCGATAGA,0.591,1.3,0.886,0.579,-0.0933,1.83,1.55,2.93,0.866,2.37
